Results filed as inconclusive are left out. Active and inactive are the calls of the source. Calls come from the whole dose curve; as a rule, active = well fitted cell-killing curve with a large enough effect; inconclusive = small, poorly fitted or top-dose-only effect, or effect the other way; inactive = no such curve, though single readings can be large or run the other way.
test: Quantitative High-Throughput drug screen in 47 multiple myeloma cell lines against the NCATS MIPE library collection: MM1S_ATCC cell viability assay (AID 1918980); conditions: MM1S myeloma viability, CellTiter-Glo ATP luminescence, 48 h; series mostly up to 45.8 µM; note: nearly all actives have a fitted effect of over 45% in size
Summary of the method: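 MIPE 4.0 approved/investigational drugs; 500 cells/well; 48 h 37 °C humidified 5% CO2; CTG luminescence readout; DMSO = 100%, media = 0% viability.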
Potency is the fitted concentration of half-maximal effect.

**Q.** For O=C(N[C@@H](c1ccccc1)[C@@H]1CCCCN1)c1cccc(C(F)(F)F)c1Cl, which Potency is on record?
**A.** The Potency was 20.9 µM (active).

**Q.** With N[C@H](CSC(c1ccccc1)(c1ccccc1)c1ccccc1)C(=O)O as the compound, how does the Potency read?
**A.** Its Potency is 13.2 µM (active).

**Q.** With CC=CCC(C)C(O)C1C(=O)NC(CC)C(=O)N(C)CC(=O)N(C)C(CC(C)C)C(=O)NC(C(C)C)C(=O)N(C)C(CC(C)C)C(=O)NC(C)C(=O)NC(C)C(=O)N(C)C(CC(C)C)C(=O)N(C)C(CC(C)C)C(=O)N(C)C(C(C)C)C(=O)N1C (stereo unspecified) as the compound, how does the Potency read?
**A.** Its Potency is “inactive”.

**Q.** Which Potency does the source give for C=CCc1ccc(O)c(-c2ccc(O)c(CC=C)c2)c1 here?
**A.** The Potency was 18.7 µM (active).

**Q.** For COc1cccc2c1CCCC2CCCN1CCN(C2CCCCC2)CC1 (stereo unspecified), which Potency is on record?
**A.** Its Potency is 20.9 µM (active).

**Q.** Which Potency does the source give for CC(=O)O[C@]1(C(C)=O)CC[C@@H]2[C@@H]3C[C@H](C)C4=CC(=O)CC[C@]4(C)[C@H]3CC[C@@]21C here?
**A.** The Potency was 13.2 µM (active).

**Q.** Which Potency does the source give for CO[C@H]1C[C@@H]2CC[C@@H](C)[C@@](O)(O2)C(=O)C(=O)N2CCCC[C@@H]2C(=O)O[C@H]([C@H](C)C[C@@H]2CC[C@H](OP(C)(C)=O)[C@H](OC)C2)CC(=O)[C@H](C)C=C(C)[C@@H](O)[C@@H](OC)C(=O)[C@H](C)C[C@H](C)C=CC=CC=C1C here?
**A.** The Potency was “inactive”.

**Q.** With O=c1cc(-c2ccccc2)oc2cc(O)c(O)c(O)c12 as the compound, how does the Potency read?
**A.** Its Potency is 18.7 µM (active).

**Q.** With CC(C)(C)c1cc(C(=O)O)c(NC(=O)Nc2ccc3[nH]ncc3c2)s1 as the compound, how does the Potency read?
**A.** The Potency was 16.6 µM (active).

**Q.** Which Potency does the source give for COc1ccc(C2CC(c3ccccc3)=NN2c2ccc(S(N)(=O)=O)cc2)cc1 (stereo unspecified) here?
**A.** Its Potency is 23.5 µM (active).

**Q.** With CC[C@@H]1C=C(C)C[C@H](C)C[C@H](OC)[C@H]2O[C@@](O)(C(=O)C(=O)N3CCCC[C@@H]3C(=O)O[C@H](C(C)=C[C@@H]3CC[C@H](Cl)[C@H](OC)C3)[C@H](C)[C@@H](O)CC1=O)[C@H](C)C[C@H]2OC as the compound, how does the Potency read?
**A.** The Potency was 14.8 µM (active).

**Q.** With O=C1Nc2ccc(Cl)cc2C(C#CC2CC2)(C(F)(F)F)O1 (stereo unspecified) as the compound, how does the Potency read?
**A.** The Potency was 20.9 µM (active).

**Q.** Which Potency does the source give for CC=CCC=CCCC(=O)[C@H]1O[C@@H]1C(N)=O here?
**A.** Its Potency is 20.9 µM (active).

**Q.** For CC(=O)Oc1cc2c(s1)CCN(C(C(=O)C1CC1)c1ccccc1F)C2 (stereo unspecified), which Potency is on record?
**A.** Its Potency is 0.833 µM (active).

**Q.** With CC1(C)CCC2=C(O1)c1ccccc1C(=O)C2=O as the compound, how does the Potency read?
**A.** Its Potency is 26.4 µM (active).

**Q.** With CC(C)n1nc(-c2ccc3oc(N)nc3c2)c2c(N)ncnc21 as the compound, how does the Potency read?
**A.** The Potency was 0.0105 µM (active).
